# Assay results from PubChem BioAssay (EPA / NIEHS).
# Inconclusive results are not listed. The source made the active and inactive calls. How the source made its calls: active means hit-call score of the fitted dose curve at least 0.9, where 1 is the maximum; inconclusive means response in the unintended direction; inactive means score below 0.9.
# Tests used:
# [1] = read-out: xenobiotic metabolism (CYP1A1), CYP1A1 (gene 1543); assay: CLD_CYP1A1_6hr: CellzDirect (CLD) Gene Expression Assay for xenobiotic metabolism (CYP1A1) at 6 hours (AID 2283661);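 on AC50: potency for transcript induction above DMSO vehicle baseline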
# Procedure, shortened: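 Primary human hepatocytes from two donors, compound versus 0.2% DMSO vehicle. CYP1A1 mRNA measured 6 h after dosing by quantitative nuclease protection assay with chemiluminescent read-out; induction fitted relative to DMSO, cytotoxicity flagged by microscopy.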
# [2] = read-out: alkyl and aryl transferase (GSTA2), GSTA2 (gene 2939); assay: CLD_GSTA2_6hr: CellzDirect (CLD) Gene Expression Assay for alkyl and aryl transferase (GSTA2) at 6 hours (AID 2283666)
# Procedure, shortened: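 Primary human hepatocytes from two donor preparations were dosed daily with fresh compound at multiple concentrations, 0.2% DMSO vehicle. GSTA2 mRNA was measured at 6 hours by qNPA chemiluminescence; induction fitted relative to DMSO, with cytotoxicity flagged morphologically.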
# [3] = read-out: organic anion transporter (SLCO1B1), SLCO1B1 (gene 10599); assay: CLD_SLCO1B1_6hr: CellzDirect (CLD) Gene Expression Assay for organic anion transporter (SLCO1B1) at 6 hours (AID 2283668);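 further: active means mRNA induction above DMSO baseline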
# Procedure, shortened: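 Primary human hepatocytes dosed daily with test chemicals (multiple concentrations) in 0.2% DMSO vehicle; harvested at 6 h. SLCO1B1 mRNA quantified by qNPA chemiluminescence, fitted as gain-of-signal versus DMSO; cytotoxicity from phase-contrast morphology flagged alongside.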
# [4] = read-out: glucuronosyltransferase (UGT1A1), UGT1A1 (gene 54658); assay: CLD_UGT1A1_6hr: CellzDirect (CLD) Gene Expression Assay for glucuronosyltransferase (UGT1A1) at 6 hours (AID 2283672)
# Procedure, shortened: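 Primary human hepatocytes from two donor preparations, dosed with fresh solutions in 0.2% DMSO, harvested at 6 h. UGT1A1 mRNA measured by qNPA chemiluminescence; induction fitted upward versus DMSO.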
# [5] = CLD_ACTIN_6hr: CellzDirect (CLD) Gene Expression Assay for Baseline Control (Actin) at 6 hours (AID 2283676);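 further: active means increased actin mRNA relative to DMSO vehicle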
# Procedure, shortened: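 Primary human hepatocytes dosed with fresh chemical solutions (vehicle 0.2% DMSO), harvested at 6 h. Actin mRNA quantified by quantitative nuclease protection assay with chemiluminescent read-out, as background control relative to DMSO.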
# [6] = read-out: Cytochrome P450 2B6 (Homo sapiens) (UniProt P20813); assay: CLD_CYP2B6_6hr: CellzDirect (CLD) Gene Expression Assay for xenobiotic metabolism (CYP2B6) at 6 hours (AID 2283677);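 further: actives raise CYP2B6 transcript above DMSO baseline so AC50 marks an inducer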
# Procedure, shortened: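 Primary human hepatocytes dosed with chemicals at multiple concentrations, vehicle 0.2% DMSO; CYP2B6 mRNA induction measured 6 h after dosing by quantitative nuclease protection assay with chemiluminescence, gain of signal fitted relative to DMSO.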
# [7] = read-out: Cytochrome P450 2C19 (Homo sapiens) (UniProt P33261); assay: CLD_CYP2C19_6hr: CellzDirect (CLD) Gene Expression Assay for xenobiotic metabolism (CYP2C19) at 6 hours (AID 2283678)
# Procedure, shortened: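 Primary human hepatocytes from two donor preparations were dosed daily, with 0.2% DMSO as vehicle, and harvested 6 h after dosing. CYP2C19 mRNA induction was measured by qNPA chemiluminescence and fitted as gain of signal against DMSO.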
# [8] = read-out: xenobiotic metabolism (CYP1A2), CYP1A2 (gene 1544); assay: CLD_CYP1A2_6hr: CellzDirect (CLD) Gene Expression Assay for xenobiotic metabolism (CYP1A2) at 6 hours (AID 2283663);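 on AC50: potency is for induction meaning a rise in mRNA above DMSO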
# Procedure, shortened: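 Primary human hepatocytes from two donor preparations, dosed daily with multiple concentrations in 0.2% DMSO and harvested at 6 h. CYP1A2 mRNA induction measured by chemiluminescent qNPA, gain of signal fitted against DMSO; cytotoxicity flagged morphologically.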
# [9] = Tanguay_ZF_120hpf_TR_legacy: (Legacy) Oregon State University Tanguay Lab 120 Hour Post-fertilization zebrafish Assay for Touch Response (AID 2283667)
# Procedure, shortened: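 5D WT embryos; static exposure to 120 hpf, 28C, sealed/dark; DMSO 0.64% v/v final. TR scored present/absent; dead embryos excluded. Pos ctrl 5uM trimethyltin chloride.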
# [10] = read-out: xenobiotic metabolism (CYP1A1), CYP1A1 (gene 1543); assay: CLD_CYP1A1_24hr: CellzDirect (CLD) Gene Expression Assay for xenobiotic metabolism (CYP1A1) at 24 hours (AID 2283673);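 further: CYP1A1 mRNA level by quantitative nuclease protection with chemiluminescence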
# Procedure, shortened: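 Primary human hepatocytes dosed daily with fresh solutions in 0.2% DMSO vehicle. mRNA measured at 24 h by quantitative nuclease protection assay with chemiluminescence; gain-of-signal fit versus DMSO, with morphology-based cytotoxicity flags.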
# [11] = read-out: xenobiotic metabolism (CYP2C9), CYP2C9 (gene 1559); assay: CLD_CYP2C9_6hr: CellzDirect (CLD) Gene Expression Assay for xenobiotic metabolism (CYP2C9) at 6 hours (AID 2283664)
# Procedure, shortened: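 Primary human hepatocytes dosed daily with test chemicals at multiple concentrations; harvested at 6 h. CYP2C9 mRNA induction measured by qNPA chemiluminescence. Gain of signal fitted against 0.2% DMSO vehicle; cytotoxicity annotated from phase-contrast morphology.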
# [12] = tested on: Thyroperoxidase (TPO), gene 54314; assay: CCTE_Simmons_AUR_rTPO: CCTE's Amplex UltraRed Assay for Thyroperoxidase (TPO) Inhibition, Simmons Lab (AID 2283662);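 on AC50: potency for loss of signal meaning inhibition of peroxidase activity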
# Procedure, shortened: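 Rat thyroid microsomes (5 ug protein) with 25 uM Amplex UltraRed and 300 uM H2O2 in 200 mM phosphate buffer, 30 min at 37C in dark; fluorescence 544/590 nm. Eight concentrations, 5 nM–87.5 uM final, 0.5% DMSO, triplicate biological replicates.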
# [13] = CCTE_Simmons_CellTiterGLO_HEK293T: Viability Assessment in CCTE's Assays for Thyroperoxidase (TPO) Inhibition, Simmons Lab (AID 2283665);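 on AC50: cells exposed to compound for 24 h before readout; actives reduce ATP signal below DMSO vehicle meaning cytotoxicity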
# Procedure, shortened: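 HEK293T cells in DMEM with 1% FBS, dosed 24 h at 37C with 8 concentrations, 5 nM–87.5 uM final, 0.5% DMSO. ATP measured by CellTiter Glo luminescence; loss of signal vs DMSO, three biological replicates.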
# [14] = read-out: sulfotransferase (SULT2A), SULT2A1 (gene 6822); assay: CLD_SULT2A_6hr: CellzDirect (CLD) Gene Expression Assay for sulfotransferase (SULT2A) at 6 hours (AID 2283669);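 further: hits raise transcript level above the DMSO vehicle baseline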
# Procedure, shortened: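 Primary human hepatocytes from two donor preparations were dosed daily with chemicals or 0.2% DMSO and harvested at 6 h. Transcript induction read by qNPA chemiluminescence, fitted for gain of signal relative to DMSO; morphology-based cytotoxicity annotated.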
# [15] = read-out: Broad substrate specificity ATP-binding cassette transporter ABCG2 (Homo sapiens) (UniProt Q9UNQ0); assay: CLD_ABCG2_6hr: CellzDirect (CLD) Gene Expression Assay for ABC Transporter (ABCG2) at 6 hours (AID 2283660)
# Procedure, shortened: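 Primary human hepatocytes dosed daily with chemicals at multiple concentrations (0.2% DMSO vehicle), harvested 6 h after dosing. ABCG2 mRNA induction read by quantitative nuclease protection assay (qNPA) chemiluminescence; gain of signal fitted against DMSO baseline.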
# Sequence of Broad substrate specificity ATP-binding cassette transporter ABCG2 (Homo sapiens) (Q9UNQ0 whole entry, looked up): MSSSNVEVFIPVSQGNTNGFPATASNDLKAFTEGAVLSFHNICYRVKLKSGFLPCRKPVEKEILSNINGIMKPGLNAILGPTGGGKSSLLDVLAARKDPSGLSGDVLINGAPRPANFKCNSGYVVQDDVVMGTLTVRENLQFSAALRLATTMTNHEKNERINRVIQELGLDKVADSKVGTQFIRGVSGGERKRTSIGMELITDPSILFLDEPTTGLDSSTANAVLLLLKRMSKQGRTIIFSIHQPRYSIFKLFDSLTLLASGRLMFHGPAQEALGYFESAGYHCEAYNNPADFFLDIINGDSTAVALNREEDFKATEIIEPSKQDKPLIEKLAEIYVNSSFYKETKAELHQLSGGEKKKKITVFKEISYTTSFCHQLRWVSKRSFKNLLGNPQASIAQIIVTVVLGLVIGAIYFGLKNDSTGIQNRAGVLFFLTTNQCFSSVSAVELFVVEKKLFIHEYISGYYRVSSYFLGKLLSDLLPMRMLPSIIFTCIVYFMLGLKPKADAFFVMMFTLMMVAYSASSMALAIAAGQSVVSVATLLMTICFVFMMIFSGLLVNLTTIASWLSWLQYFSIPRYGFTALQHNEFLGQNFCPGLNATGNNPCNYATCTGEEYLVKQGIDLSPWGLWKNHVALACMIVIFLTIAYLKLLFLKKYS
# Sequence of Cytochrome P450 2C19 (Homo sapiens) (P33261 whole entry, looked up): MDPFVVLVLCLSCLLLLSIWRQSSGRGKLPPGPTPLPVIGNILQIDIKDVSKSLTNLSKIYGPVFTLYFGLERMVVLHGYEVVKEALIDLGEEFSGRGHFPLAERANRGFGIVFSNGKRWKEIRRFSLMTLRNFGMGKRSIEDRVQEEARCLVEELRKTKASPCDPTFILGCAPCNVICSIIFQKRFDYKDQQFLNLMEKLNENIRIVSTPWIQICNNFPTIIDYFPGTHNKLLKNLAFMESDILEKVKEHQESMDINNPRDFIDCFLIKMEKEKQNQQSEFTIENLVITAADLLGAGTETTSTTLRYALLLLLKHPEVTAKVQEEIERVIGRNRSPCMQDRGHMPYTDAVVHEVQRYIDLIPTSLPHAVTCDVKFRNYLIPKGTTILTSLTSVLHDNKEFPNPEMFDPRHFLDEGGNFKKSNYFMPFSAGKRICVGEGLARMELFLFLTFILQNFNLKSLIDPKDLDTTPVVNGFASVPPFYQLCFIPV
smiles,measurement,setting,value
Clc1cccc(C(Cl)(Cl)Cl)n1,AC50,[1],20 µM (active)
same,outcome,[2],inactive
same,outcome,[3],inactive
same,outcome,[4],inactive
same,outcome,[5],inactive
same,AC50,[6],1.9 µM (active)
same,outcome,[7],inactive
Cc1cc(C)nc(Nc2ccccc2)n1,AC50,[1],3.97 µM (active)
same,AC50,[8],3.97 µM (active)
same,outcome,[9],inactive
same,outcome,[4],inactive
same,AC50,[10],7.59 µM (active)
same,AC50,[6],0.994 µM (active)
COc1cc(OC)nc(NC(=O)NS(=O)(=O)c2ncccc2OCC(F)(F)F)n1,outcome,[11],inactive
same,outcome,[9],inactive
same,outcome,[3],inactive
same,outcome,[5],inactive
same,outcome,[6],inactive
same,outcome,[7],inactive
CC(C)=CC1C(C(=O)OCc2coc(Cc3ccccc3)c2)C1(C)C (configuration not stated),AC50,[12],26.8 µM (active)
same,outcome,[11],inactive
same,AC50,[13],32.7 µM (active)
same,outcome,[9],inactive
same,outcome,[10],inactive
same,AC50,[6],7.48 µM (active)
same,outcome,[7],inactive
COCC(=O)N(c1c(C)cccc1C)C(C)C(=O)OC (configuration not stated),outcome,[11],inactive
same,outcome,[2],inactive
same,outcome,[9],inactive
same,outcome,[3],inactive
same,AC50,[6],2.5 µM (active)
same,outcome,[7],inactive
CSC(=O)c1c(C(F)F)nc(C(F)(F)F)c(C(=O)SC)c1CC(C)C,outcome,[11],inactive
same,outcome,[2],inactive
same,outcome,[9],inactive
same,outcome,[3],inactive
same,outcome,[4],inactive
same,outcome,[5],inactive
same,AC50,[6],2.11 µM (active)
same,outcome,[7],inactive
CC1(C)C(C(=O)OC(C#N)c2cccc(Oc3ccccc3)c2)C1(C)C (configuration not stated),outcome,[1],inactive
same,outcome,[11],inactive
same,outcome,[9],inactive
same,outcome,[14],inactive
same,outcome,[4],inactive
same,outcome,[10],inactive
same,outcome,[5],inactive
same,AC50,[6],4.01 µM (active)
COP(=S)(OC)Oc1ccc([N+](=O)[O-])c(C)c1,AC50,[12],5.57 µM (active)
same,AC50,[8],3.34 µM (active)
same,outcome,[13],inactive
same,outcome,[2],inactive
same,outcome,[9],inactive
same,outcome,[14],inactive
same,outcome,[4],inactive
same,outcome,[5],inactive
same,AC50,[6],1.46 µM (active)
same,outcome,[7],inactive
CC(C)C1(C)N=C(c2ncccc2C(=O)O)NC1=O (configuration not stated),outcome,[15],inactive
same,outcome,[2],inactive
same,outcome,[9],inactive
same,outcome,[3],inactive
same,outcome,[4],inactive
same,AC50,[6],0.00054 µM (active)
same,outcome,[7],inactive
CCNP(=S)(OC)O/C(C)=C/C(=O)OC(C)C (configuration not stated),outcome,[12],inactive
same,outcome,[11],inactive
same,outcome,[2],inactive
same,outcome,[9],inactive
same,AC50,[10],3.93 µM (active)
same,outcome,[5],inactive
same,AC50,[6],0.84 µM (active)
CCCCOCN(C(=O)CCl)c1c(CC)cccc1CC,outcome,[15],inactive
same,outcome,[9],inactive
same,outcome,[3],inactive
same,AC50,[14],4.32 µM (active)
same,outcome,[4],inactive
same,outcome,[5],inactive
same,AC50,[6],2.29 µM (active)
CCN(CC)c1nc(C)cc(OP(=S)(OC)OC)n1,AC50,[12],19.1 µM (active)
same,AC50,[13],53.8 µM (active)
same,outcome,[9],inactive
same,outcome,[3],inactive
same,AC50,[10],5.14 µM (active)
same,AC50,[6],1.59 µM (active)
O=P(O)(O)CCCl,AC50,[12],18.2 µM (active)
same,outcome,[13],inactive
same,outcome,[2],inactive
same,outcome,[9],inactive
same,outcome,[3],inactive
same,outcome,[4],inactive
same,outcome,[5],inactive
CS(=O)(=O)c1cc(C(F)(F)F)ccc1C(=O)c1cnoc1C1CC1,outcome,[8],inactive
same,outcome,[11],inactive
same,outcome,[9],inactive
same,outcome,[3],inactive
same,outcome,[14],inactive
same,outcome,[4],inactive
same,outcome,[10],inactive
same,outcome,[5],inactive
same,outcome,[6],inactive
same,outcome,[7],inactive
N#CN=C1SCCN1Cc1ccc(Cl)nc1,outcome,[15],inactive
same,outcome,[2],inactive
same,outcome,[9],inactive
same,outcome,[4],inactive
same,outcome,[6],inactive
same,outcome,[7],inactive
O=C(O)c1c(Cl)ccc2cc(Cl)cnc12,outcome,[11],inactive
same,outcome,[9],inactive
same,outcome,[10],inactive
same,outcome,[6],inactive
same,outcome,[7],inactive
O=C1C2CC=CCC2C(=O)N1SC(Cl)(Cl)Cl (configuration not stated),outcome,[15],inactive
same,outcome,[11],inactive
same,outcome,[2],inactive
same,outcome,[9],inactive
same,outcome,[5],inactive
COCc1cnc(C2=NC(C)(C(C)C)C(=O)N2)c(C(=O)O)c1 (configuration not stated),outcome,[15],inactive
same,outcome,[2],inactive
same,outcome,[9],inactive
same,outcome,[3],inactive
same,outcome,[5],inactive
same,outcome,[7],inactive
C=C(C)CN(CC)c1c([N+](=O)[O-])cc(C(F)(F)F)cc1[N+](=O)[O-],outcome,[1],inactive
same,outcome,[8],inactive
same,outcome,[2],inactive
same,outcome,[9],inactive
same,AC50,[10],20 µM (active)
same,outcome,[5],inactive
same,outcome,[6],inactive
same,outcome,[7],inactive
